The whole screen tested about 310,000 compounds, of which about 14,000 (4.5%) showed an effect of 50% or more. The effect is printed as a negative number. Many of the other results were omitted from the sample, so strong results are more common in it than they were.
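Also: peak tail current of the secondary pulse compared with the same well before compound.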

The experiment deals with human ether-à-go-go-related gene (hERG) potassium channel (human, UniProt Q12809). As to the kind of experiment: primary screen, population patch clamp on CHO cells stably expressing hERG; higher = less effect of the substance.
Sequence of human ether-à-go-go-related gene (hERG) potassium channel (Q12809 whole entry, looked up): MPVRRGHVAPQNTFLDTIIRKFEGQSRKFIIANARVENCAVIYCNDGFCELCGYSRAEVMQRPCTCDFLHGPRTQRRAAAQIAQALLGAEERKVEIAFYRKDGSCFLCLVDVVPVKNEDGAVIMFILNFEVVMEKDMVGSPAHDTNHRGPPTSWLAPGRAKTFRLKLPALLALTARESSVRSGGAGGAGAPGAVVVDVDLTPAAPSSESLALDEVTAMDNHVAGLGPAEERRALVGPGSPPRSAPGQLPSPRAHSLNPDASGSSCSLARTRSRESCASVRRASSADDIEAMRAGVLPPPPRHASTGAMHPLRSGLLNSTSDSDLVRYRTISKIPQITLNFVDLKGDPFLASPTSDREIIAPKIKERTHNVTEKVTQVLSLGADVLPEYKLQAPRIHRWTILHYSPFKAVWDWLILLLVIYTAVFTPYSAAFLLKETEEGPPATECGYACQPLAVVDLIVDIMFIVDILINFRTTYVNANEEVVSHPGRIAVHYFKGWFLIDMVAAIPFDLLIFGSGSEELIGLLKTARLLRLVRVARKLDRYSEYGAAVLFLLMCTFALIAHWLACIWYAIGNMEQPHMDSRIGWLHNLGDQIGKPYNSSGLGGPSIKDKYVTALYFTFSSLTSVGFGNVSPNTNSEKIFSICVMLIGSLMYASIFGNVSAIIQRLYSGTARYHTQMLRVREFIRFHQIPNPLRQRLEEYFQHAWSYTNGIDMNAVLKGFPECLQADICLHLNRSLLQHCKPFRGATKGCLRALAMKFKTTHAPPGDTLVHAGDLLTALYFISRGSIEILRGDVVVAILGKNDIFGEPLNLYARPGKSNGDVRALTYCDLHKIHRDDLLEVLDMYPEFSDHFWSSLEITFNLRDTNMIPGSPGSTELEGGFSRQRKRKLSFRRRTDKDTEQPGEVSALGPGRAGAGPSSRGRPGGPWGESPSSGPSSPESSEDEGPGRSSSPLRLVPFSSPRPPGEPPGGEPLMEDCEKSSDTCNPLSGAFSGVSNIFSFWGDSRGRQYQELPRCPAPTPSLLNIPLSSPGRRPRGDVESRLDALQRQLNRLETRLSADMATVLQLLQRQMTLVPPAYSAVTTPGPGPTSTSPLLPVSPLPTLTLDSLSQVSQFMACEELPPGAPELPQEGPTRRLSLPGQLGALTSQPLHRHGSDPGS
Take `CN(CC(CC(=O)Nc1nncs1)c1ccccc1)S(=O)(=O)c1ccccc1` (centres unmarked): the “hERG current change (%, negative = inhibition) at 10uM” value is given as -14.2%. With `CC(C)(O)C#Cc1ccc(CN2CCN(Cc3ccccc3)C(CCO)C2)cc1` (centres unmarked) the figure was 12%; with `Cc1ccccc1N=C/C=C1\N(C)c2ccccc2C1(C)C`, -70.7%. As for `COc1cc(-c2nc(=S)[nH][nH]2)cc(OC)c1OC`, the figure is 5.94%; as for `CCN(CC)CCCNC(=O)Cn1cnc2ccc(S(=O)(=O)N3CCC(C)CC3)cc2c1=O`, -0.31%; as for `CC1(C2CC2)NC(=O)N(CC(=O)Nc2ccc(Cl)c([N+](=O)[O-])c2)C1=O` (centres unmarked), -1.15%.

Consider `COc1cccc(OCc2nnc(SCC(=O)NCc3ccco3)n2C)c1`, for which the “hERG current change (%, negative = inhibition) at 10uM” value is -0.586%. With `C[C@@H]1CC[C@H]2C(=O)N3[C@@H](CC[C@@H](C)[C@@H]3c3ccc(Br)cc3)C(=O)N2[C@H]1c1ccc(Br)cc1` the figure was 5.03%; with `O=C(c1ccccc1S(=O)(=O)NCc1ccccc1)N1CCCC1`, -4.43%.

For the compound `Cc1ccc(C(=O)N(C)CCOc2ccccc2)cc1S(=O)(=O)N1CCOCC1`, the “hERG current change (%, negative = inhibition) at 10uM” value is -15.6%.

As for `O=C(CSc1ccc2nnc(-c3ccccn3)n2n1)Nc1ccc(F)cc1`, the “hERG current change (%, negative = inhibition) at 10uM” value was -48.2%. As for `O=C(NCc1cccnc1)/C(=C/c1ccco1)NC(=O)c1ccccc1`, the figure is -58.6%; as for `NC(=O)CC1NC(=O)c2cc([N+](=O)[O-])cc(I)c2OCCC(C(N)=O)NC(=O)[C@@H]2CCCN2C1=O` (some centres unmarked), 6.79%. With `N#Cc1cc(NC2CCCC2)c([N+](=O)[O-])cc1C#N` the figure was -5.68%; with `Cl.ClCCN1C2=NCCCN2c2ccccc21`, -26.4%. `Cc1cc(C(=O)CN2C(=O)C(=O)N(C)C2=O)c(C)n1-c1cccc(S(=O)(=O)N2CCOCC2)c1`: the “hERG current change (%, negative = inhibition) at 10uM” value is given as -63.4%. In the case of `O=C(c1cccs1)N1CCCC(c2nc(-c3ccc(F)cc3)no2)C1` (centres unmarked), the “hERG current change (%, negative = inhibition) at 10uM” value is -51.7%. Consider `COc1ccc(NC(=O)CCC(=O)Nc2cc(OC)c(NC(=O)c3ccco3)cc2OC)c(OC)c1`, for which the “hERG current change (%, negative = inhibition) at 10uM” value was 20.4%.

`CC(C)C(=O)Nc1cccc(NC(=O)c2cc3ccccc3o2)c1`: the “hERG current change (%, negative = inhibition) at 10uM” value is -22%.

Turning to `Cc1ccccc1N1CC(O)(c2cccs2)[N+]2=C1CCCC2.[Br-]` (centres unmarked), the “hERG current change (%, negative = inhibition) at 10uM” value is -25.9%.

With `CSc1nsc(SC)c1C(N)=O`, the “hERG current change (%, negative = inhibition) at 10uM” value is on record as 10.6%.

With `COc1ccc(C(=O)C2CCCN(Cc3ccc4nonc4c3)C2)c(OC)c1` (centres unmarked), the “hERG current change (%, negative = inhibition) at 10uM” value is -66.7%.

As to `O=C(N/N=C/c1ccncc1)NC12CC3CC(CC(C3)C1)C2`, the “hERG current change (%, negative = inhibition) at 10uM” value is recorded as -26.6%. As for `Cc1ccc(C(=O)NCc2ccco2)cc1S(=O)(=O)N1CCCCC1`, the figure is -18.6%; as for `CCCn1c(N2CCN(C(=O)Nc3ccc(Cl)cc3)CC2)nc2ccccc21`, -16.8%. With `CC(=O)Nc1cccc(C(=O)OC(C)C(=O)NC(=O)NC2CCCCC2)c1` (centres unmarked) the figure was 3.89%; with `COc1ccc(/C=C(/NC(=O)c2ccc(OC)c(OC)c2)C(=O)NCCCn2ccnc2)cc1`, 11.5%. With `O=C1C2C3C=CC(C4CC34)C2C(=O)N1c1cc(Cl)ccn1` (centres unmarked) the figure was 2.55%. As for `CCC1=C/C(=C/c2sc3ccccc3[n+]2CC)CC(C)(C)C1.[I-]`, the “hERG current change (%, negative = inhibition) at 10uM” value was 11.5%. With `Cc1nn(C(=O)CCC(=O)NCc2ccccc2Cl)c2ccccc12` the figure was 15.2%; with `O=C(COC(=O)c1cc([N+](=O)[O-])ccc1N1CCOCC1)Nc1cc(F)ccc1F`, -49.8%. With `CCOc1cc(/C=N/NC(N)=O)cc(Br)c1OCC(=O)Nc1cccc2ccccc12` the figure was 18.4%. As for `Cc1ccc(C(=O)OC2CCN(c3ccc([N+](=O)[O-])cc3)CC2)cc1`, the figure is -1.78%. With `CC(=O)c1ccc(N2CCN(C(=O)[C@H](C)NC(=O)c3ccccc3Cl)CC2)cc1`, the “hERG current change (%, negative = inhibition) at 10uM” value stood at -9.57%. As for `O=[N+]([O-])c1ccc(-c2cn(-c3ccccc3F)c(=S)[nH]2)cc1`, the figure is -3.28%; as for `CCN1CCc2c(sc(NC(=O)c3ccc(S(=O)(=O)N4CC(C)OC(C)C4)cc3)c2C(N)=O)C1` (centres unmarked), -54.5%; as for `CCc1ccccc1N1CCN(S(=O)(=O)c2ccc(F)c(C)c2)CC1`, 4.43%.

With `O=C(NCC1CCCO1)NC1(C(F)(F)F)Oc2ccccc2O1` (centres unmarked), the “hERG current change (%, negative = inhibition) at 10uM” value amounted to 1.63%. With `CN(C)S(=O)(=O)c1cccc(-c2cn3cc(Cl)ccc3n2)c1` the figure was 7.03%; with `O=C(Nc1ccnn1C1CCN(Cc2ccc(Cl)cc2)CC1)C1CCCC1`, -63.6%; with `Cc1[nH][nH]c(=O)c1C(c1ccc([N+](=O)[O-])cc1)c1c(C)[nH][nH]c1=O`, 23.9%. As for `Cc1ccc(NC(=O)c2ccccc2N2C(=O)C3C4C=CC(C5CC45)C3C2=O)cc1C` (centres unmarked), the figure is 2.91%; as for `CC(CC1CC(C)(C)OC1=O)C(=O)Nc1ccc([N+](=O)[O-])cc1` (centres unmarked), -51.4%. As for `O=C(Nc1ccc(CN2CCOCC2)cc1)c1ccc(-c2cccc(Cl)c2)o1`, the figure is -52.8%; as for `Cc1cccc(C(=O)N2CCCC(CCC(=O)N3CCN(c4ccccn4)CC3)C2)c1C` (centres unmarked), -17.3%. As to `CN(C)CCN(C(=O)c1ccc2c(c1)OCCO2)c1nc2cc3c(cc2s1)OCO3.Cl`, the “hERG current change (%, negative = inhibition) at 10uM” value stood at -41.9%. With `Cl.OC(CNCC1COc2ccccc2O1)COc1ccc(Cl)cc1` (centres unmarked) the figure was -56.2%.

Regarding `Cc1ccc(CNc2oc(COc3ccccc3Cl)nc2C#N)cc1`, the “hERG current change (%, negative = inhibition) at 10uM” value is on record as 13.2%. As for `COc1ccc(S(=O)(=O)N2CCOCC2)cc1NC(=O)CCc1nc2ccccc2c(=O)[nH]1`, the figure is 21.5%; as for `CN(C)CCCN(C(=O)c1ccc(S(=O)(=O)N2CCCc3ccccc32)cc1)c1nc2ccc(F)cc2s1.Cl`, -17.1%.

Turning to `CCn1c(SCC(=O)Nc2ccc(NC(C)=O)cc2)nc2c1c(=O)n(C)c(=O)n2C`, the “hERG current change (%, negative = inhibition) at 10uM” value is reported as 24.7%. As for `Cc1ccc(C(=O)N2CCN(c3ncnc4c3cnn4-c3ccccc3)CC2)cc1`, the figure is -0.928%; as for `COc1ccc(OCCN2CCN(C(=O)c3ccc(OC)c(OC)c3)CC2)cc1`, -58.8%; as for `Cc1cc(N2CCN(c3ccccc3)CC2)nc(-c2ccccc2O)n1`, 6.15%.

Consider `COc1ccc(-c2c(C)nn3c(N4CCCCCC4)cc(C)nc23)cc1OC`, for which the “hERG current change (%, negative = inhibition) at 10uM” value is reported as 7.94%.

Turning to `CCCN(CCC)Cc1cc2ccccc2c2c1COC2`, the “hERG current change (%, negative = inhibition) at 10uM” value was determined as -29%. With `C=CCC(O)(CC=C)CNC(=O)c1ccc(OC)c(OC2CCN(C(C)=O)CC2)c1`, the “hERG current change (%, negative = inhibition) at 10uM” value is listed as 14.9%. With `CC(=O)Nc1ccc(OCC(=O)NCc2ccccc2)cc1` the figure was 19%; with `Br.Cc1ccc(C)c(C(=O)CN2C3=NCCCN3c3ccccc32)c1`, -69.2%.

Regarding `Cc1cccc(-c2cc3nc(C)cc(C)n3n2)c1`, the “hERG current change (%, negative = inhibition) at 10uM” value was determined as 2.6%.

Consider `Cc1cc(Cl)c2oc(C(=O)N3CCC(O)(c4ccccc4)CC3)c(C)c2c1`, for which the “hERG current change (%, negative = inhibition) at 10uM” value is reported as 8.87%. With `CSc1ccc(CN(C)C(=O)CSCC(=O)Nc2ccc(C)cc2)cc1` the figure was -73%; with `COc1cccc(-c2nc3n(n2)C(c2cccs2)C(C(=O)Nc2cccnc2)=C(C)N3)c1` (centres unmarked), -72.3%; with `O=C(Nc1ccnn1C1CCN(Cc2ccccc2)CC1)C1CCCC1`, -36.7%. For the compound `CCCC(O)(CCN1CCOCC1)c1ccc(Cl)cc1` (centres unmarked), the “hERG current change (%, negative = inhibition) at 10uM” value came to 3.77%. As to `Cn1cc(/C(Cc2ccccc2)=N\O)c2ccccc21`, the “hERG current change (%, negative = inhibition) at 10uM” value was 4.78%. With `CCOC(=O)C(CCCOc1ccccc1C)C(=O)OCC` the figure was 6.43%; with `Cn1c(-c2ccc(Cl)cc2)cnc1NCc1cc2c(cc1[N+](=O)[O-])OCO2.O=C(O)C(=O)O`, -62.6%. As to `Cc1cc(C)n2nc(SCC(=O)c3cc(C)n(-c4cc(C)on4)c3C)nc2n1`, the “hERG current change (%, negative = inhibition) at 10uM” value is given as -67.5%.

Take `CN(C)CCCNc1c2c(nc3ccccc13)CCC2.Cl`: the “hERG current change (%, negative = inhibition) at 10uM” value is reported as -3.18%.

On to `O=C(N/C(=C/c1ccc(F)cc1)C(=O)N1CCCC1)c1ccccc1`, for which the “hERG current change (%, negative = inhibition) at 10uM” value is 19.5%. As for `CCCCCCN=C(C)c1ccccc1O`, the “hERG current change (%, negative = inhibition) at 10uM” value is 20.2%.

Turning to `Cc1c(Cl)cnc(NC(=O)COC(=O)Cc2coc3ccc4ccccc4c23)c1Cl`, the “hERG current change (%, negative = inhibition) at 10uM” value is -7.96%.

Turning to `CCOc1ccc(CCNC(=O)C(O)c2ccccc2)cc1` (centres unmarked), the “hERG current change (%, negative = inhibition) at 10uM” value was 4.11%. As for `O=C(N/N=C\c1cc([N+](=O)[O-])ccc1N1CCCC1)c1ccccn1`, the figure is -3.3%; as for `COc1ccc2c(c1OC)C(=O)OC2C1c2cc3c(cc2CCN1C)OCO3` (centres unmarked), 6.25%; as for `O=C(C1=C[C@@H](c2ccc(C(F)(F)F)cc2)C[C@@H](OCCCCO)O1)N1CCN(Cc2ccc3c(c2)OCO3)CC1`, -68.8%. As for `CCc1ccc2oc(C(=O)N3CCN(c4ccccc4OC)CC3)cc(=O)c2c1`, the figure is -68.7%.

Turning to `O=C(N/N=C/c1ccco1)c1ccccc1OCc1ccccc1Cl`, the “hERG current change (%, negative = inhibition) at 10uM” value is on record as -82.8%. With `CCN(CC)CCn1c(C)nc2ccccc21.Cl` the figure was -9.07%. As for `CC(C)(C)NC(=O)CSc1nc2ccccc2c(=O)[nH]1`, the figure is 11.7%; as for `CC1=NN(C(=O)c2cccc(Cn3nc(C)c([N+](=O)[O-])c3C)c2)C(O)(C(F)(F)F)C1` (centres unmarked), 0.484%. Take `O=C1C(C=NCc2ccncc2)=C(O)c2ccccc21`: the “hERG current change (%, negative = inhibition) at 10uM” value is -9.12%.

The record behind these values is PMC4336329 (PLoS ONE, 2015).
